Screens (PubChem BioAssay)
Only a sample is shown.
aSyn UTR act = Activators working through SNCA 5'UTR binding (MLPCN); alpha-synuclein 5'UTR reporter, activators screen; activity score, % (tested at 7.5 µM), hits read low; 300,000 tested, 7.1% active; in the data active means activity score below about -60%
* marks the source's active call; other numbers are inactive results.

SMILES	aSyn UTR act
O=C(Nc1ccc(F)cc1)Nc1csc2ccccc12	-87*
O=C(Cn1cc(C(=O)C2CC2)c2ccccc21)NCc1ccccc1	-81*
Cc1ccc(NC(=O)c2ccc([N+](=O)[O-])o2)c(C)c1	-74*
COCC(=O)Nc1ccc(C(C)C)cc1	-69*
COc1cc2ccccc2cc1C(=O)N/N=C/c1ccc2c(c1)OCO2	-163*
CC(NC(=O)CCl)c1ccccc1Br (stereo unspecified)	-99*
CC1=NN(c2nc(-c3ccc(C)cc3)cs2)C(=O)C1N=Nc1ccccc1O (stereo unspecified)	63
Cc1csc2ncc(C(=O)NCCc3ccccc3)c(=O)n12	-134*
CCCCCC(=O)Nc1ccc(N2CCN(CC)CC2)c(Cl)c1	-152*
C=CCN1C(=O)/C(=C/c2ccc(N(C)C)cc2)S/C1=N\c1nnc(CC)s1	-65*
Cn1c(SCc2ccc(F)cc2)nnc1-c1ccccn1	-168*
CN(C)c1cccc(/C=C(\C#N)c2ccccc2)c1	-155*
COc1ccc(CNc2nc3nc(C)c(Cl)c(C)n3n2)cc1	-65*
Cc1cc([N+](=O)[O-])ccc1-c1ccc(C2Nc3ccccc3C(=O)N2O)o1 (stereo unspecified)	83
CCCC(=O)Nc1ccc2nn(-c3ccc(OC)cc3)nc2c1	-121*
COc1ccc(C(=O)Nc2nnc(C(F)(F)F)s2)cc1	-144*
CCOc1ccc(-c2cnc3ccccc3n2)cc1	92
CC(=O)c1cnc(Nc2cccc(Cl)c2Cl)s1	-92*
COc1ccc(S(=O)(=O)n2ccc(-c3ccc4c(c3)CCC(C)(C)O4)n2)cc1	-103*
O=C(Nc1nc(-c2cccs2)cs1)c1ccco1	-85*
Cc1nc(Nc2ccccc2)sc1C(=O)Nc1ccccc1	-102*
Cc1ccc2oc(C(=O)Nc3nonc3C)c(C)c2c1	-106*
Cn1cccc1-c1cc(C(=O)N/N=C/c2cc(Br)ccc2O)[nH]n1	71
Cc1cc(C)nc(NC(=O)CSc2nc3ccccc3o2)n1	-153*
CCOC(=O)c1ccc(-c2ccc3[nH]c4ccccc4c(=O)c3c2)cc1F	-81*
SMILES	aSyn UTR act
O=C(CSc1cccs1)Nc1ccc(Cl)cc1	-116*
COc1ccc(-c2ccc(-c3noc(C(C)C)n3)c(OC)n2)cc1	-96*
Cc1cc(C(=O)Nc2nnc(C3CCCCC3)s2)cs1	-136*
COc1cccc(C(=O)Nc2ccc(C(F)(F)F)n(C)c2=O)c1	-71*
Cn1c(SCc2ccccc2F)nnc1-c1ccccn1	-123*
Cc1cc(Cl)ccc1NC(=O)C1COc2ccccc2O1 (stereo unspecified)	-85*
Fc1ccccc1-c1nc(-c2ccccc2)no1	-97*
Cc1ccc(-c2nc3ccccc3s2)cc1NC(=O)c1ccc2c(c1)OCO2	-76*
Cc1cccc(NC(=O)c2cccs2)n1	-116*
C/C(=N\Nc1ccc2nncn2n1)c1ccccn1	94
Cc1cccc(CN2C(=O)/C(=C\c3ccc(C(=O)NCCCN4CCN(C)CC4)cc3)Oc3ccccc32)c1	95
Cc1ccc(C(=O)CNc2ccc(C)c(Cl)c2)cc1	-68*
O=C(N/N=C/c1ccccc1[N+](=O)[O-])c1cccs1	-125*
CC1CCN(C(=O)CCN2C(=O)/C(=C/c3cccs3)SC2=S)CC1	-75*
O=C(Cc1ccc(-c2ccccc2)cc1)Nc1ncccc1O	-97*
CCOC(=O)CSc1nc(-c2ccncc2)ccc1C#N	-138*
CN(C)CC/C=C1/c2ccccc2CS(=O)(=O)c2ccccc21	-74*
O=C(NCCC1=CCCCC1)C1CCC(CNc2nc(=S)[nH]c3ccccc23)CC1 (stereo unspecified)	99
CCSc1nsc(NC(=O)Nc2ccc(F)cc2F)n1	-138*
CC(/C=C/c1ccccc1)=N\Nc1ccccc1[N+](=O)[O-]	-150*
O=[N+]([O-])c1ccc(O)c(-c2cc(C(F)(F)F)nc(-c3ccccc3)n2)c1	90
COc1ccsc1C(=O)Nc1ccc(F)cc1F	-69*
O=C(/C=C/c1ccccc1)c1c[nH]c2ccccc12	-98*
COc1cc(OC)cc(C(=O)NCC(=O)Nc2ccc(-c3ccccc3)cc2)c1	-195*
CCOC(=O)C(C)On1c(-c2cccc(Cl)c2)nc2ccc([N+](=O)[O-])cc21 (stereo unspecified)	-62*
SMILES	aSyn UTR act
CC(C)(C)c1ccc(-c2cc(C(=O)NNC(=O)Nc3ccccc3)c3ccccc3n2)cc1	-124*
Cc1cccc(NC(=O)c2cnc3sccn3c2=O)c1	-74*
N#Cc1cc2c(nc1SCC(N)=O)CCCCC2	-77*
O=C(Nc1ncc(Cc2cccc(Cl)c2Cl)s1)C1CCCO1 (stereo unspecified)	-128*
Cc1ccc(C(=O)Nc2cnc3ccccn3c2=O)cc1	-120*
C=CCSc1nc2ccccc2n1C(=O)/C=C/c1cc(OC)c(OC)c(OC)c1	-172*
c1coc(C2Nc3ccccc3-c3nc4ccccc4n32)c1 (stereo unspecified)	-93*
CCCNC(=O)c1c(O)c2c([nH]c1=O)CCCC2	-77*
C/C(=N\O)c1sc(-c2ccccc2)nc1C	-140*
C(=N\n1cnnc1)/c1ccc(OCc2cccc3ccccc23)cc1	-110*
Cc1ccc2c(c1)C(=O)C(=O)N2CCCOc1ccccc1	-68*
COc1cccc(C2=CC(c3ccc(N(C)C)cc3)n3nnnc3N2)c1 (stereo unspecified)	-76*
CC1CCN(CC(CS(=O)(=O)c2ccc([N+](=O)[O-])cc2)N2CCC(C)CC2)CC1 (stereo unspecified)	-66*
Clc1ccccc1N/N=C/c1ccc2c(c1)OCO2	-176*
Cc1cc(N/N=C/c2ccccc2[N+](=O)[O-])nc(-n2nc(C)cc2C)n1	57
CC(=O)N(C)c1ccc(NC(=O)Nc2ccc(Cl)cc2)cc1	-135*
O=[N+]([O-])c1ccc(-c2cc(-c3ccc(Cl)cc3)n[nH]2)cc1	-75*
N/C(=N\OC(=O)c1ccco1)c1ccc(Br)cc1	-200*
O=C(Cn1nnc(-c2ccccc2Cl)n1)N1CCCCC1	-98*
O=C(Cc1csc(NC(=O)Nc2ccc(Cl)cc2)n1)NC1CCCC1	-91*
O=C1CCC/C(=N\NC(=O)c2ccc(COc3ccccc3-c3ccccc3)cc2)C1	-71*
CCN1C=CC(=C2C(=O)c3ccccc3C2=O)C=C1	96
CCCOC(=O)c1ccc(NC(=O)c2cnccn2)cc1	-104*
Cc1ccc(O)c(N/C=C/C(=O)c2ccc(F)cc2)c1	-259*
Nc1ccc2nc(SCc3cccc(F)c3)sc2c1	-139*
SMILES	aSyn UTR act
COc1ccc(CNC(=O)Cn2ncn3cccc3c2=O)cc1	-78*
Cc1cc2c(cc1C)CN(c1ccccc1)C2	-90*
O=C(Nc1ccc2c(c1)OCCO2)c1ccc(Cl)c(S(=O)(=O)N2CCOCC2)c1	-67*
Fc1ccc(CO/N=C2\CCCc3nonc32)cc1	-91*
COc1ccc(OC(=O)c2c(C)nn(-c3ccccc3)c2C)cc1	-103*
CC(=O)Nc1ccc(-c2csc(Nc3ccc(Cl)cn3)n2)cc1	-127*
COCc1nc(-c2ccc(-c3ccc(C)cc3)nc2OC)no1	-190*
CC(Oc1ccc(Cl)cc1Cl)c1nc(-c2ccc(NC(=O)c3ccco3)cc2)no1 (stereo unspecified)	-147*
COc1ccc(C(=O)Cn2c(=N)n(C)c3ccccc32)cc1	-62*
Cc1cc(N2CCOCC2)ccc1/C=C\[N+](=O)[O-]	-101*
O=C1CCCc2nc(N3CCN(C(=O)c4ccco4)CC3)ncc21	-93*
COc1cc(N=Nc2ccc3ccccc3c2)ccc1O	-144*
C=CCNC(=O)C1CC(=O)N(c2ccc(OCc3ccccc3Cl)cc2)C1 (stereo unspecified)	-111*
COc1cc2nc(N(C)C)nc(N)c2cc1OC	-78*
